Screens (PubChem)
This is a sample that favours compounds with a hit; in the whole collection about 4.4% have one here.
NFkB transloc inh: blocks IL-1B driven NFkB nuclear translocation in HUVEC cells; HUVEC IL-1B NFkB p65 nuclear translocation imaging; inhibition, % at 2 µM; 94,000 compounds, 0.43% hits; AID 796;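 active = inhibition above about 30% together with a positive call from visual inspection of the well image, limit read from the data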;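 note: nuclear over cytoplasmic p65 intensity ratio measured by imaging; 0% = IL-1B stimulated DMSO wells and 100% = unstimulated DMSO wells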
IL1B cytotox: HUVEC cytotoxicity counter-screen, IL-1B stimulated; HUVEC cell count loss, Hoechst imaging; cell count reduction, % at 2 µM; 94,000 compounds, 0.41% hits; AID 845;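 active = cell count reduction more than 3 SD above the screen-wide mean, cut at about 70% in these data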;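 note: normalized per plate to untreated control cells as the no-loss baseline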
Cav32 inh: blocks human Cav3.2 T-type calcium channel | O95180 | Cav3.2-expressing cells, Fluo-4 calcium fluorescence FDSS; hits give low values | B-score at 10 µM | 100,000 compounds, 4% hits;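 active = single-dose well whose peak fluorescence ratio is a statistical outlier from its plate by either plate-standardised score or position-corrected B-score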
IL1B NFkB pot: enhances IL-1B driven NFkB nuclear translocation | activation, % at 2 µM | HUVEC IL-1B NFkB p65 nuclear translocation imaging | 94,000 compounds, 0.3% hits;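 active = activation above 40%, about the mean plus 3 SD, also judged a hit on visual image review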;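 note: percent activation is computed from the nuclear over cytoplasmic p65 intensity ratio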
Starred values were filed as active, the others as inactive.

What do the screens show for `Cc1cccc(NC(=O)C(c2cccc([N+](=O)[O-])c2)N2CCCCC2)c1` (stereo not drawn)?
NFkB transloc inh: 3; IL1B cytotox: 34; Cav32 inh: -8*; IL1B NFkB pot: -3

How did O=C(NCCc1ccncc1)C(F)(F)F do in these assays?
NFkB transloc inh: 72*; IL1B cytotox: -40; Cav32 inh: -0.73; IL1B NFkB pot: -72

What do the screens show for `O=C(O)Cn1cc(C(=O)C2CC2)c2ccccc21`?
NFkB transloc inh: -19; IL1B cytotox: 82*; Cav32 inh: 0.12; IL1B NFkB pot: 19

What do the screens show for `CCOc1ccc(C(=S)N2CCOCC2)cc1OCC`?
NFkB transloc inh: -1; IL1B cytotox: -18; Cav32 inh: 0.055; IL1B NFkB pot: 1

How did Cc1c(-c2cccs2)[n+](=O)c2c(n1[O-])CCCC2 do in these assays?
Cav32 inh: 0.2

What do the screens show for `Cc1csc(NC(=O)c2cccc(Cn3nc(C)c(Br)c3C)c2)n1`?
NFkB transloc inh: -4; IL1B cytotox: -1; Cav32 inh: -3.7*; IL1B NFkB pot: 4

Results for COc1ccc(Nc2nc(Nc3ccc(OC)cc3)nc(SC3=NCCS3)n2)cc1 ?
NFkB transloc inh: 4; IL1B cytotox: 8; Cav32 inh: -5.9*; IL1B NFkB pot: -4

How did Cc1cc(C)n(-c2nc3ccccc3[nH]c2=O)n1 do in these assays?
NFkB transloc inh: -3; IL1B cytotox: 87*; Cav32 inh: 0.7; IL1B NFkB pot: 3

Results for Cc1ccc(S(=O)(=O)Oc2ccc(/C=C(/NC(=O)c3ccccc3)C(=O)Nc3ccccc3)cc2)cc1 ?
NFkB transloc inh: -15; IL1B cytotox: 6; Cav32 inh: -5*; IL1B NFkB pot: 15

What do the screens show for `COc1cccc(/C=N/n2nnc3c(cnn3-c3ccccc3)c2=O)c1`?
NFkB transloc inh: 4; IL1B cytotox: 12; IL1B NFkB pot: -4

Results for CC(=O)N1CCN(c2ccccc2NC(=O)COc2ccc(Cl)cc2Cl)CC1 ?
NFkB transloc inh: 12; IL1B cytotox: 8; Cav32 inh: -4.7*; IL1B NFkB pot: -12

How did Cc1cccc(C)c1NC(=O)CSCC(=O)c1ccc(O)c(O)c1 do in these assays?
NFkB transloc inh: -11; IL1B cytotox: 14; Cav32 inh: 0.57; IL1B NFkB pot: 11

How did CSc1nc(Oc2ccc(=O)n(C)n2)nc(N(C)C)n1 do in these assays?
NFkB transloc inh: 5; IL1B cytotox: -12; Cav32 inh: -0.16; IL1B NFkB pot: -5

What do the screens show for `COc1cc([N+](=O)[O-])ccc1NC(=O)CCCOc1cccc(C)c1`?
NFkB transloc inh: -2; IL1B cytotox: -16; Cav32 inh: -3.4*; IL1B NFkB pot: 2

What do the screens show for `O=C(NCc1cccc(Br)c1)C1CC2Cn3c(nc4ccccc43)C2N1c1ccccc1` (stereo not drawn)?
Cav32 inh: -0.33

What do the screens show for `CCOc1cc(C(=S)N2CCCCC2)ccc1OCC(=O)NCc1ccccc1`?
NFkB transloc inh: 2; IL1B cytotox: 34; Cav32 inh: -0.23; IL1B NFkB pot: -5

What do the screens show for `O=C(CSc1nnc(Cn2nnc3ccccc32)o1)N(Cc1ccc(Cl)cc1)c1ccccc1`?
NFkB transloc inh: 2; IL1B cytotox: -40; Cav32 inh: -6*; IL1B NFkB pot: -2

Results for Cc1[nH]c2ccccc2c1SCC(=O)O ?
NFkB transloc inh: 4; IL1B cytotox: -29; Cav32 inh: 0.052; IL1B NFkB pot: -4

What do the screens show for `CCOC(=O)CN(C(=O)CSc1nnc2c(n1)[nH]c1ccc(F)cc12)c1ccccc1`?
NFkB transloc inh: 3; IL1B cytotox: 3; Cav32 inh: -4.3*; IL1B NFkB pot: -3

What do the screens show for `COc1ccc(-c2nc3cc(NC(=O)Cc4ccc(OC)c(OC)c4)ccc3o2)cc1`?
NFkB transloc inh: 0; IL1B cytotox: -7; Cav32 inh: -1.4; IL1B NFkB pot: 0

What do the screens show for `Cc1ccccc1Cn1c(Cc2ccccc2)nc2ccccc21`?
NFkB transloc inh: 10; IL1B cytotox: -18; Cav32 inh: -5.5*; IL1B NFkB pot: -10

Results for C=CCn1c(SCC(=O)Nc2ccc3c(c2)OCO3)nnc1-c1cc(Br)ccc1O ?
NFkB transloc inh: 0; IL1B cytotox: -36; Cav32 inh: -6.6*; IL1B NFkB pot: 0

What do the screens show for `N#CC1=C(N)SC(N)=C(C#N)C1c1cccc(O)c1`?
NFkB transloc inh: 1; IL1B cytotox: -1; Cav32 inh: 0.03; IL1B NFkB pot: -1

Results for Clc1ccccc1CNc1ncnc2nc[nH]c12 ?
Cav32 inh: -1.1

What do the screens show for `O=C(CSc1nc2ccccc2o1)Nc1ccc(N2CCOCC2)c(Cl)c1`?
NFkB transloc inh: -7; IL1B cytotox: -36; Cav32 inh: -3.8*; IL1B NFkB pot: 7

What do the screens show for `Cc1ccc(C(=O)NNC(=O)c2cc(OCC(F)(F)F)ccc2OCC(F)(F)F)cc1`?
NFkB transloc inh: 11; IL1B cytotox: 13; Cav32 inh: -1.2; IL1B NFkB pot: -11

What do the screens show for `COc1cc2c(cc1NC(=O)c1cc(-c3ccncc3)nc3ccc(C)cc13)oc1ccccc12`?
NFkB transloc inh: 3; IL1B cytotox: -18; Cav32 inh: -0.53; IL1B NFkB pot: -3

How did CCC(CC)c1nnc(NC(=O)CCCN2C(=O)c3ccccc3C2=O)s1 do in these assays?
NFkB transloc inh: 8; IL1B cytotox: -9; Cav32 inh: 1.1; IL1B NFkB pot: -8

Results for CCO/C(C)=N/n1c2nc3ccccc3nc2c2c(=O)n(Cc3ccccc3Cl)c(C)nc21 ?
NFkB transloc inh: -6; IL1B cytotox: -22; Cav32 inh: 0.98; IL1B NFkB pot: 6

How did O=C(NCCc1csc(-c2cccnc2)n1)c1cccc2ccccc12 do in these assays?
NFkB transloc inh: 35*; IL1B cytotox: 79*; Cav32 inh: 0.04; IL1B NFkB pot: -35

How did Cc1cccc(NC(=O)c2cc(S(=O)(=O)c3ccccc3)ccc2Cl)c1 do in these assays?
NFkB transloc inh: 6; IL1B cytotox: 4; Cav32 inh: -5.6*; IL1B NFkB pot: -6

What do the screens show for `COc1ccc(CNC(=O)CN(CC2CCCO2)C(=O)CNS(=O)(=O)c2ccc(F)cc2)cc1` (stereo not drawn)?
Cav32 inh: -6.2*

What do the screens show for `COc1cc2c(cc1OC)CN(CC(=O)Nc1ccc3c(c1)OC(F)(F)O3)CC2`?
NFkB transloc inh: 8; IL1B cytotox: 21; IL1B NFkB pot: -8

Results for COC(=O)/C=C1\S/C(=N/NC(=O)c2ccccc2)NC1=O ?
NFkB transloc inh: 13; IL1B cytotox: -29; Cav32 inh: 0.25; IL1B NFkB pot: -13

Results for CCOc1cc(C2C(C#N)=C(N)OC(C)=C2C(C)=O)c(Br)c(Br)c1OC(C)C (stereo not drawn) ?
NFkB transloc inh: -24; IL1B cytotox: 30; Cav32 inh: -5.3*; IL1B NFkB pot: 24

What do the screens show for `COc1ccccc1CC(=O)N1CCN(c2cccc(C(F)(F)F)c2)CC1`?
NFkB transloc inh: -1; IL1B cytotox: -12; Cav32 inh: -4.8*; IL1B NFkB pot: 1

How did CN1C(C(=O)NCc2ccccc2)CC2Cn3c(nc4cc5ccccc5cc43)C21 (stereo not drawn) do in these assays?
Cav32 inh: -3

How did CCOC(=O)c1csc(NC(=O)CSc2nnnn2-c2ccc(OCC)cc2)n1 do in these assays?
NFkB transloc inh: 7; IL1B cytotox: -67; Cav32 inh: -0.81; IL1B NFkB pot: -7

Results for Cc1oc(-c2ccccc2F)nc1CN1CCC(C(=O)NCc2ccco2)CC1 ?
NFkB transloc inh: -1; IL1B cytotox: -31; Cav32 inh: -1.5; IL1B NFkB pot: 1
